Source: PubChem (NMMLSC)
AGP1 TOR yeast = modulators of AGP1-GFP expression in yeast TOR pathway, primary screen, cell-based, multiplex flow cytometry, S. cerevisiae, MLPCN library | 3 h; GFP as percent of DMSO wells | GFP response vs DMSO, % at 10 µM | hit rate 0.02% among 320,000;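 active = GFP response relative to DMSO above a set limit, near screen average plus 3 SD, cut at about 150% in these data; inconclusive = fewer than 70 cells counted for the yeast strain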;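 note: median GFP channel fluorescence of the gated AGP1 strain per well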
LAP4 TOR yeast = modulators of LAP4-GFP expression in yeast, primary screen, S. cerevisiae, multiplex flow cytometry, MLPCN library; GFP response vs DMSO, % at 10 µM; hit rate 0.34% among 320,000; 3 h; median GFP as percent of DMSO wells;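 active = GFP response vs DMSO above a set limit, about the screen mean plus 3 SD, cut at about 150% in these data; inconclusive = under 70 cell events counted for the yeast strain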
MEP2-GFP yeast = modulators of MEP2-GFP levels in yeast, primary screen, S. cerevisiae, multiplex flow cytometry, MLPCN library | hit rate 0.51% among 330,000 | AID 2016, 2009 | GFP response vs DMSO, % at 10 µM | S. cerevisiae MEP2-GFP strain, 3 h; 100% = DMSO control level;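 active = GFP response versus DMSO above a set limit, roughly screen mean plus 3 SD, cut at about 180% in these data; inconclusive = fewer than 70 cells counted for a yeast strain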;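 note: median GFP fluorescence of the barcode-gated MEP2-GFP cells per well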
RPL19A-GFP yeast = RPL19A-GFP expression modulators in yeast, primary screen, cell-based, S. cerevisiae, multiplex flow cytometry, MLPCN; S. cerevisiae RPL19A-GFP strain, 3 h; stronger effect = lower value; percent response vs DMSO, % at 10 µM; hit rate 0.3% among 330,000;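 active = percent response vs DMSO below 50%; inconclusive = fewer than 70 events counted for the yeast strain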;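 note: median channel GFP fluorescence of the barcoded RPL19A-GFP strain; ratio of sample median GFP to plate DMSO average so 100% = DMSO; lower means less RPL19A-GFP as with rapamycin TOR inhibition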
CIT2-GFP yeast = modulators of CIT2-GFP expression in yeast, primary screen, S. cerevisiae, GFP fusion, multiplex flow cytometry, MLPCN library; hit rate 0.065% among 320,000; AID 2029, 2009; GFP response vs DMSO, % at 10 µM; S. cerevisiae CIT2-GFP strain, 3 h; 100 means same as DMSO wells;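 active = GFP response relative to DMSO above a set limit, near the screen mean plus 3 SD, cut at about 150% in these data; inconclusive = Fewer than 70 cells measured for a yeast strain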;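 note: ratio of well median GFP fluorescence to mean of DMSO wells on the plate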
LAP4 cherry2 = LAP4-GFP expression modulators in yeast, confirmation, cell-based, second cherry pick, flow cytometry. shares compounds with LAP4 TOR yeast. S. cerevisiae LAP4-GFP strain, 3 h. GFP response vs DMSO, % at 10 µM. hit rate 20% among 590;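 active = GFP signal as percent of the solvent control above about 150%, meaning raised reporter expression, limit read from the data; inconclusive = fewer than 70 cells counted in the well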;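 note: ratio of well median GFP fluorescence to plate DMSO mean so 100% = DMSO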
MEP2 cherry2 = modulators of MEP2-GFP levels in yeast, confirmation, S. cerevisiae, flow cytometry GFP, second cherry picks | shares compounds with LAP4 TOR yeast | S. cerevisiae MEP2-GFP strain, 3 h | GFP response vs DMSO, % at 10 µM | hit rate 10% among 590 | AID 2622, 2010;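 active = GFP signal above 150% of the solvent control wells, that is a rise of more than half; inconclusive = fewer than 70 yeast cells counted in the well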;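 note: median channel GFP fluorescence of all gated yeast cells per well; ratio of median GFP to plate DMSO average so 100% = DMSO level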
RPL19A GFP CP2 = RPL19A-GFP modulators in TOR pathway yeast, confirmation, cell-based, S. cerevisiae, flow cytometry, second cherry pick; shares compounds with LAP4 TOR yeast; S. cerevisiae RPL19A-GFP strain, 3 h; stronger effect = lower value; 100% means same as DMSO wells; GFP response vs DMSO, % at 10 µM; hit rate 3% among 590;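 active = under 65% GFP response relative to DMSO; inconclusive = yeast strain with under 70 measured events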;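 note: median GFP channel fluorescence per well over the all cells gate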
CIT2 GFP CP2 = modulators of CIT2-GFP expression in yeast, confirmation, flow cytometry, second cherry pick, single plex; shares compounds with LAP4 TOR yeast; S. cerevisiae CIT2-GFP strain, 3 h; DMSO control wells read 100%; GFP response vs DMSO, % at 10 µM; hit rate 8% among 590; AID 2624, 2010;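 active = GFP response vs DMSO above about 150%, limit read from the data; inconclusive = fewer than 70 events counted for a yeast strain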;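 note: median green fluorescence per well over all gated yeast cells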
AGP1 GFP CP2 = AGP1-GFP expression modulators, hit retest, confirmation, cell-based, flow cytometry, S. cerevisiae, cherry pick set 2; percent response vs DMSO, % at 10 µM; S. cerevisiae AGP1-GFP strain, 3 h; 590 tested, under 10 active; AID 2643, 2010; shares compounds with LAP4 TOR yeast;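 active = over 150 percent of DMSO response; inconclusive = yeast strain measured with under 70 events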;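 note: median GFP channel fluorescence over all cells without mother daughter split; sample median GFP divided by mean DMSO control so 100% equals DMSO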
s288c autofluor = compound autofluorescence in yeast s288c, dose response, artefact control for yeast TOR pathway GFP screen, s288c strain | 610 tested, under 10 active | S. cerevisiae s288c, 520 nm autofluorescence, flow cytometry, 3 h; stronger effect = higher value; zero means same as solvent-only cells | fluorescence change (kMESF span) at 33 µM | shares compounds with LAP4 TOR yeast;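 active = fluorescence span over the dose series, or activity score, above about 33, limit read from the data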
Active calls of the source: *; u = inconclusive; x = not tested or not shown; [ ] = remark or other dose. Compounds with a hit are over-represented: about 0.93% of the library has one in this group of screens.

SMILES	AGP1 TOR yeast	LAP4 TOR yeast	MEP2-GFP yeast	RPL19A-GFP yeast	CIT2-GFP yeast	LAP4 cherry2	MEP2 cherry2	RPL19A GFP CP2	CIT2 GFP CP2	AGP1 GFP CP2	s288c autofluor
Cc1cc(C)c(C)c(S(=O)(=O)N(C)CCc2ccccn2)c1C	93	84	102	102	96	x	x	x	x	x	x
CC1=NNC(=O)/C1=C\c1cn(-c2ccccc2)nc1-c1cccs1	88	263*	108	92	94	x	x	x	x	x	3
Cc1ccc(C(=O)/C=C/C(=O)c2ccc(C)cc2)cc1	84	168*	93	97	93	x	x	x	x	x	0.61
CN(O)/C=c1/ccc2c(n1)C(=O)C=CC=2	87	275*	98	90	116	x	x	x	x	x	0.21
O=C1CCN(S(=O)(=O)c2ccccc2)CCN1CCOCc1ccc(F)cc1	108	179*	190*	81	108	97	95	98	103	99	0
CCN(c1ccccc1)S(=O)(=O)c1ccc(OC)c(NC(=O)c2cccs2)c1	99	100	93	97	93	x	x	x	x	x	x
Cc1cc(C)cc(OCC(=O)OCC(=O)NC2CC2)c1	112	183*	100	84	80	97	102	101	98	102	x
CCN(C(=O)CN1CCN(c2cccc(Cl)c2)CC1)c1c(N)n(Cc2ccccc2)c(=O)[nH]c1=O	75	96	133	63	97	101	100	100	97	101	x
CCOC(=O)CSC1=NC(=O)/C(=C/c2ccc(OC)cc2)S1	93	152*	96	94	75	x	x	x	x	x	2.3
COc1cccc(OCc2nnc(SCC(=O)NNC(=O)C3CCCCC3)n2C)c1	102	102	95	98	100	x	x	x	x	x	x
Cc1ccc(/C=c2\sc3nc(-c4cccs4)nn3c2=O)o1	104	174*	149	103	125	x	x	x	x	x	1.4
COc1cccc(N2CCN(S(=O)(=O)c3ccc(-n4cnnn4)cc3)CC2)c1	109	100	103	110	110	x	x	x	x	x	x
CCOC(=O)CSC1=NC(=O)/C(=C/c2ccc(Br)cc2)S1	89	216*	97	84	82	x	x	x	x	x	0
COC(=O)C(Cc1ccc(OC(=O)c2ccc(C)cc2)cc1)N1Cc2ccccc2C1=O (stereo not given)	107	108	108	101	105	x	x	x	x	x	x
Cc1cccc(NC(=O)NC2CCCCCCC2)c1C	93	74	98	110	94	x	x	x	x	x	x
O=C(Nc1cccc(N=Cc2cc(Br)cc(Br)c2O)c1)c1ccco1	86	190*	96	71	85	146	128	71	117	99	x
Cc1cc(=O)oc2c(C(=O)/C=C/c3ccccc3)c(O)ccc12	89	98	90	91	83	x	x	x	x	x	x
COC(=O)/C(=C/c1c[nH]c2ccccc12)[N+](=O)[O-]	89	178*	87	85	86	x	x	x	x	x	0.1
COc1ccc(NCc2nnc(-c3ccccc3)o2)cc1	106	113	102	106	104	x	x	x	x	x	x
CC(C)(C)NC(=O)[C@@H]1C[C@@H]2CCCC[C@@H]2CN1C[C@@H](O)[C@H](Cc1ccccc1)NC(=O)[C@H](CC(N)=O)NC(=O)c1ccc2ccccc2n1	82	96	96	100	79	107	114	96	113	101	x
CCc1cccc2sc(N3CCN(C(=O)c4ccc([N+](=O)[O-])o4)CC3)nc12	19	100	114	32*	70	x	x	x	x	x	9
CCc1ccc(C2=NN(S(C)(=O)=O)C(c3cccs3)C2)cc1 (stereo not given)	128	258*	378*	131	230*	253*	484*	132	384*	132	x
O=C(Nc1ccc(N2CCOCC2)cc1)C1CCN(S(=O)(=O)c2ccc3c(c2)OCCO3)CC1	124	254*[may fluoresce green]	340*[may fluoresce green]	123	231*[may fluoresce green]	107	103	102	98	101	0.1
O=C1C2C3C=CC(CO)(O3)C2C(=O)N1c1ccccc1-c1ccccc1 (stereo not given)	78	194*	111	84	77	x	x	x	x	x	4.9
O=C(NCCc1cccs1)C(c1ccccc1)c1ccccc1	98	94	101	99	104	x	x	x	x	x	x
SMILES	AGP1 TOR yeast	LAP4 TOR yeast	MEP2-GFP yeast	RPL19A-GFP yeast	CIT2-GFP yeast	LAP4 cherry2	MEP2 cherry2	RPL19A GFP CP2	CIT2 GFP CP2	AGP1 GFP CP2	s288c autofluor
O=C(CN1C(=O)c2ccccc2S1(=O)=O)NCc1ccccc1Cl	22	81	299*	95	69	97	94	99	114	96	x
O=C(CCNS(=O)(=O)c1cccc(C(F)(F)F)c1)NCc1ccco1	98	98	98	101	94	x	x	x	x	x	x
CC1CC(C)CN(S(=O)(=O)N2CCCC(C(=O)NC3CCCCC3C)C2)C1 (stereo not given)	15	95	138	59	100	104	112	98	110	102	x
COc1ccccc1-c1nc2s/c(=C\c3cccs3)c(=O)n2n1	80	180*	102	94	79	126	108	104	110	95	0.4
Cc1onc(-c2ccccc2Cl)c1C(=O)O/N=C(\N)c1ccc([N+](=O)[O-])o1	98	111	109	106	99	x	x	x	x	x	x
COC(=O)CCN(C(=O)C1C2CC3CC(C2)CC1C3)c1ccccn1 (stereo not given)	107	154*	93	95	96	111	126	101	122	102	x
O=C(c1ccc(O)cc1)c1ccc(O)cc1O	102	114	99	102	98	x	x	x	x	x	x
CCSc1ccc(-c2nn(-c3ccccc3)cc2/C=C(/C#N)C(=O)NCCCOC)cc1	83	186*	525*	105	186*	96	96	101	114	97	x
